From PubChem
KinaseGlo FLuc: Counterscreen for Luciferase (Kinase-Glo TM) Inhibition; actives 0.28% (n = 200,000); Luciferin 4-monooxygenase (Photuris pensylvanica), Q27757; Potency, µM (titrated, usually from 38.3 µM), for inactives: top-dose activity change, negative = inhibition, hits mostly inhibitors; AID 1379, 2008; Kinase-Glo luciferase, ATP luminescence, 8 min; further: on the % scale 0 is the no-effect control and ±100 the full control effect; nearly all actives have a fitted effect of over 60% in size
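Compound is pinned into ATP-containing buffer (10 uM ATP, imidazole pH 7.2, 7 mM MgCl2). Kinase-Glo luciferase reagent is then added. Light output is recorded following an 8-min room-temperature incubation.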
Rab9 prom act: qHTS Assay for Rab9 Promoter Activators; Potency, µM (top dose mostly 9.22 µM), for inactives: at the top dose activation, negative = inhibition, usual class: activators; actives 2.8% (n = 320,000); Huh7 Rab9 promoter-luciferase reporter, luminescence, 24 h; further: % of control where 0% means no effect; nearly all actives have a fitted effect of over 60% in size
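Steps: seed 1500 Huh7 Rab9-luc cells per well, rest 2 h at 37 °C; add compound in DMSO; incubate 24 h; add luciferase reagent, 10 min ambient; read luminescence.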
ELG1 genotox: qHTS screen for small molecules that induce genotoxicity in human embryonic kidney (HEK293T) cells expressing luciferase-tagged ELG1 | Potency, µM (highest dose often 46 µM), without a hit: top-dose activity change, positive = activation, usual class: activators | HEK293T ELG1-luciferase reporter, luminescence, 16 h | AID 504466, 2011 | actives 1.3% (n = 330,000); further: % of control where 0% means no effect; nearly all actives have a fitted effect of over 60% in size
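HEK293T cells expressing luciferase-tagged ELG1 were exposed to compound or DMSO vehicle for 16 hr at 37 °C and 5% CO2. Luciferase activity was then measured with ONE-Glo after 30 min at room temperature.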
NPC1 promoter act: qHTS Assay for NPC1 Promoter Activators; actives 2.4% (n = 320,000); AID 485313, 2010; Huh7 NPC1 promoter luciferase reporter, 24 h; Potency, µM (top dose mostly 9.22 µM), inactives show at the top dose activation, most hits filed as activators; further: % of control where 0% means no effect; nearly all actives have a fitted effect of over 60% in size
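In 1536-well qHTS, Huh7 cells harboring an NPC1 promoter–luciferase construct received compound for 24 h; activation was quantified by luminescence following luciferase reagent addition.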
SMN2 splice enh: qHTS Assay for Enhancers of SMN2 Splice Variant Expression; Potency, µM (doses to about 46.1 µM), for the others: at the highest dose activity change, positive = activation, most hits filed as activators; HEK293 SMN2-luciferase splicing reporter, luminescence, 30-36 h; actives 2.8% (n = 210,000); AID 1458, 2008; further: % of control where 0% means no effect; nearly all actives have a fitted effect of over 55% in size
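HEK293 cells carry an SMN2 […]–luciferase reporter in which exon 7 inclusion puts luciferase in frame. Cells were plated 10-12 h before compound addition, then incubated 30-36 h at 37C. ONE-Glo luminescence was read; sodium butyrate at 4.5 mM final served as control.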
FLuc modulator: qHTS profiling assay for firefly luciferase inhibitor/activator using purifed enzyme and Km concentrations of substrates (counterscreen for miR-21 project); Luciferin 4-monooxygenase (Photinus pyralis), P08659; purified FLuc, Km substrates, luminescence inhibition; Potency, µM (titrated, usually from 57.5 µM), for inactives: top-dose activity change, negative = inhibition, usual class: inhibitors; actives 6.9% (n = 360,000); AID 588342, 2011;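 further: plate controls were vehicle for no effect and reference inhibitor for full effect; nearly all actives have a fitted effect of over 55% in size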
Target sequence (P08659 whole entry, looked up): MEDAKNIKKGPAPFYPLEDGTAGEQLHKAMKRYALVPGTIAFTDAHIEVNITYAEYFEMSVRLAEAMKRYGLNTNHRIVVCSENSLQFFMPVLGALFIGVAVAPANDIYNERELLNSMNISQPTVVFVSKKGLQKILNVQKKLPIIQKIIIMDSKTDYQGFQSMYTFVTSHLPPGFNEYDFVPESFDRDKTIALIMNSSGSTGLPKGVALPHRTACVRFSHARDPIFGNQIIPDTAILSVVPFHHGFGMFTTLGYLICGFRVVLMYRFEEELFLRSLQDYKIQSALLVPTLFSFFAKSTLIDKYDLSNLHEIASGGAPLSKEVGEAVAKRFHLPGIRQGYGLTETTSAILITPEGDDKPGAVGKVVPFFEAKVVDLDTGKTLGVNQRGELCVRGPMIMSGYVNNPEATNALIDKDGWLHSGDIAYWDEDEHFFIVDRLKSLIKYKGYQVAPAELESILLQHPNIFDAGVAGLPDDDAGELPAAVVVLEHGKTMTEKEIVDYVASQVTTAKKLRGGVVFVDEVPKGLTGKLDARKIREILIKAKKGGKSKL
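Biochemical qHTS of compounds, final roughly 60 µM downward over six points, against 10 nM purified firefly luciferase using Km concentrations of substrates (10 uM D-luciferin, 10 uM ATP) in Tris acetate pH 7.5 buffer; luminescence output.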
The depositor's hits bear a star; ? = inconclusive; / = no result given; [ ] = dose if it differs, or a comment. A selection: hits, their analogues and other compounds. The true share with any hit is near 7.5%. The call rests on the fitted dose curve; in most records, active means well fitted curve in the direction sought with a large enough effect; inconclusive means small, poorly fitted or top-dose-only effect, or another doubt; inactive means no such curve, though single readings can be large; an effect the other way counts as inactive or inconclusive. Potency means the concentration at half of the fitted maximal effect.

SMILES	KinaseGlo FLuc	Rab9 prom act	ELG1 genotox	NPC1 promoter act	SMN2 splice enh	FLuc modulator
CCOC(=O)c1c(C)nc2c3ccccc3ccn12	-14%	2.2µM*	4.1µM*	18%	13µM*	3.8µM*
Cc1ccc(-c2cc3nn(-c4ccccc4)c(N)c3c(=O)o2)cc1	-2%	?	-2%	25%	-28%	6µM*
COC(=O)Sc1nnc(-c2ccc(Br)cc2)o1	-1%	1%	7%	2%	-15%	19µM*
O=C1Nc2ccccc2N(O)N1c1cc(-c2ccc(Cl)cc2)[nH]n1	1%	-4%	-4%	0%	-5%	8.5µM*
CCCCCn1nc(C)c(/C=N/NC(=O)c2ccoc2C)c1C	-11%	?	?	?	20µM*	21µM*
CCOC(=O)Cc1nn(CC)c(=O)c2ccccc12	-2%	-11%	2%	-1%	/	-1%
COc1cc2cc(C(=O)N3CCN(Cc4ccc5c(c4)OCO5)CC3)c(=O)oc2cc1OC	/	-5%	0%	-3%	/	-5%
Cc1cccc(N=C2NC(=O)/C(=C/c3cccn3C)S2)c1	/	14%	16%	10%	/	12µM*
O=C(Nc1cnc2ccccc2c1)N1CCOCC1	8%	25%	?	?	?	?
CCCc1ccc(C(=O)NC(=O)c2ccccc2O)cc1	/	?	6%	?	/	0.6µM*
CC(NC(=O)c1ccco1)C(=O)N1CCCCC1 (stereo not given)	/	-20%	-9%	-3%	/	3%
O=C(Nc1cccc(C(F)(F)F)c1)c1cc(S(=O)(=O)N2CCCC2)c[nH]1	/	/	/	/	/	17µM*
O=C(CSc1ncn[nH]1)Nc1ccc(OCc2ccccc2)cc1	-1%	?	?	29%	?	17µM*
COc1ccc(-c2csc(NC(=O)Cc3ccccc3)n2)cc1OC	/	-2%	1%[9.26 µM]	-3%	/	?
CC(c1ccccc1)c1nnc(N)s1 (stereo not given)	-1%	7%	0%	-3%	/	-3%
CNc1oc(/C=C/c2ccccc2)nc1C#N	-1%	3.2µM*	?	?	11µM*	2.7µM*
CN(C)c1ccc(C(=O)OCC(=O)NCCCc2ccccc2)cc1	/	-2%[1.84 µM]	1%	-4%	/	-14%
Brc1ccc(COc2ncnc3ccccc23)cc1	-1%	12%	0%	1%	6%	1%
O=C(CCSc1ccccc1Cl)Nc1cccc([N+](=O)[O-])c1	-2%	22%	?	16%	?	?
O=C(Nc1cccc(-c2nc3ccccc3[nH]2)c1)c1ccco1	9%	0%	-9%	13%	5%	15µM*
O=c1cc(CSc2ncn[nH]2)[nH]c2c(Cl)cccc12	/	/	/	/	/	-13%
CC1CCN(c2ccc(C(=O)NCCc3ccccc3)cn2)CC1	-2%	?	15%	?	?	24µM*
CCOC(=O)C1CCCN(C(=O)CCCn2nnnc2CN2CCC(C)CC2)C1 (stereo not given)	/	-3%	0%	-2%	/	0%
CN(C)/C=C(/C#N)C(=O)c1cccc(Oc2ccc(C(C)(C)C)cc2)c1	-2%	-3%	-1%	0%	-23%	15µM*
Cc1ccc(-c2cc(C(=O)N3CC(C)CC(C)C3)c3ccccc3n2)o1 (stereo not given)	/	2%	-1%	1%	/	12µM*
SMILES	KinaseGlo FLuc	Rab9 prom act	ELG1 genotox	NPC1 promoter act	SMN2 splice enh	FLuc modulator
O=C(CSc1ccccc1)Nc1nnc(C2CC2)s1	/	17%	4%	0%	/	0%
Cc1ccc(-c2c(C(=O)NCCc3ccccc3)oc(=O)c3ccccc23)cc1	/	/	/	/	2%	-3%
CCCNC(=O)c1ccc(COc2ccc(C(C)(C)C)cc2)o1	/	20%	-4%	18%	/	?
CN(C)S(=O)(=O)c1ccc(C(=O)OCC(=O)NCc2ccccc2)cc1	-2%	2%	5%	-8%	-3%	0%
Cc1ccc(S(=O)(=O)Nc2ccc(NC(=O)/C=C/C(=O)O)cc2)cc1	-1%	-6%	-1%	-3%	6%	-2%
COc1ccc(-c2cc(C(=O)OCC(=O)N(C)C)c3ccccc3n2)cc1	3%	23%	-1%	4%	?	9.5µM*
Cc1cccc(NC(=O)c2cc3ccccc3o2)c1	?	1.4µM*	21µM*	1.3µM*	13µM*	3.8µM*
CCOCCCn1c(SCC(=O)OCC)nc2c(sc3ccccc32)c1=O	/	/	/	/	/	-4%
COc1ccc(N/N=C(\C#N)C(=N)N2CCCCC2)cc1	/	2.5µM*	?	2µM*	/	4.8µM*
COC(=O)c1ccnc(SCC(=O)c2ccccc2)c1	-5%	2.8µM*	15µM*	3.2µM*	?	3.8µM*
COC(=O)CCCC1=CC2=C(c3ccccc3)C(=O)C(C)(OC(=O)C3CCCC3)C(=O)C2=CO1 (stereo not given)	-4%	/	/	/	-6%	/
COC(=O)c1cccc(NC(=O)NC23CC4CC(CC(C4)C2)C3)c1	8%	24%	?	21%	11%	9.5µM*
CCOC(=O)C1C(=O)C=C(c2ccc(C)cc2)CC1c1ccco1 (stereo not given)	-4%	18%	0%	2%	-3%	12µM*
COc1ccc(Cl)cc1N(CC(=O)NC(C)(C)C)S(=O)(=O)c1ccc(C)c([N+](=O)[O-])c1	-1%	-6%	-4%	-1%	5%[1.84 µM]	3%
O=C(Nc1cccc(-c2nc3ccccc3[nH]2)c1)c1ccccc1F	/	/	/	/	-18%	11µM*
COC(=O)c1ccc2c(c1)C(=O)/C(=C/c1ccc(C)cc1)O2	-3%	?	15%	?	11µM*	?
Clc1ccc(SCCCCN2CCNCC2)cc1	-4%	12%	1%	4%	-24%	-10%
COc1ccc(-c2cc3nc4n(c(=O)c3s2)CCC4)cc1	?	0.5µM*	0.13µM*	0.45µM*	0.63µM*	0.6µM*
Cc1c(OCC(=O)N2CCC(C(=O)NCCCC(=O)O)CC2)ccc2c1oc(=O)c1ccccc12	/	-3%	0%[9.26 µM]	-3%	/	?
O=C(COC(=O)c1cccnc1Cl)c1ccccc1	-25%	3%	?	13%	15%	2.7µM*
CCc1ccc(-c2csc(-c3c[nH]c4ccccc34)n2)cc1	6%	1.1µM*	?	2.5µM*	13µM*	21µM*
Cc1ccc(C)c(OCc2cc(C(=O)N3C[C@@H](C)O[C@@H](C)C3)no2)c1	/	1.6µM*	?	2.2µM*	/	6µM*
